S2 tox: reduces viability in counter-screen for ATXN expression inhibitors; S2 cells (HEK-293 line with an ATXN2-luciferase reporter) viability, CellTiter-Fluor protease fluorescence, 24 h; Potency, µM (doses to about 56.7 µM), usual class: cytotoxic; 400,000 compounds, 0.49% hits; further: nearly all actives have a fitted effect of over 40% in size
TDP1 cell noCPT: qHTS for Inhibitors of human tyrosyl-DNA phosphodiesterase 1 (TDP1): qHTS in cells in absence of CPT; 420,000 compounds, 15% hits; Potency, µM (titrated, usually from 46.2 µM), without a hit: top-dose activity change, negative = growth inhibition, most hits filed as inhibitors; DT40 Tdp1-/- hTDP1 cells, no CPT, ATP luminescence, 48 h; AID 686978, 2013; further: on the % scale 0 is the no-effect control and ±100 the full control effect; nearly all actives have a fitted effect of over 55% in size
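DT40 Tdp1-/-;hTDP1 cells, no CPT (DMSO vehicle only), 400 cells/well; compounds pin-transferred; ≥48 hr, 37 °C; CellTiter-Glo 30 min RT dark, luminescence read.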
TGFb inhibitor: blocks TGF-b signaling. AID 588855. 410,000 compounds, 1.2% hits. HepG2 CAGA-GFP TGF-b/SMAD3 reporter, GFP fluorescence, 18 h; TGF-beta stimulated, 500 pg/mL final. Potency, µM (titrated, usually from 46.1 µM), for the others: at the top dose activity, negative = inhibition, most hits filed as inhibitors; further: on the % scale 0 is the no-effect control and ±100 the full control effect; nearly all actives have a fitted effect of over 65% in size
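Read-out: total well GFP (ex488/em500-530) summed from mean per-cell fluorescence. Cells: HEPG2 CAGA-GFP, 1% FBS DMEM, 18 h at 37 degrees C with 500 pg/mL final TGF-beta. Unstimulated wells served as the full-inhibition control; stimulated DMSO wells = 0%.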
HepG2 viability: HepG2 cytotoxicity, counter-screen for TGF-b inhibitors; HepG2 CAGA-GFP viability, ATP luminescence, 18 h; Potency, µM (titrated, usually from 46.1 µM), inactives show top-dose activity change, negative = cytotoxicity, most hits filed as cytotoxic; 410,000 compounds, 0.76% hits; AID 588856
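CellTiter-Glo luminescence gave cytotoxicity after 18 hours at 37 degrees C. The cells were HepG2 CAGA-GFP in 1% FBS DMEM, stimulated with 500 pg/mL TGF-beta after compound addition. %Activity was normalised to no-cell wells (complete cell-killing) and DMSO (no toxicity), and curves were fitted and classified.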
ATXN2 expr inh: ATXN2 expression inhibition; HEK-293 ATXN2-luciferase reporter, luminescence, 24 h; Potency, µM (highest dose often 57 µM), without a hit: top-dose activity change, negative = inhibition, hits mostly inhibitors; 360,000 compounds, 0.72% hits; AID 1745845; further: on the % scale 0 is the no-effect control and ±100 the full control effect; nearly all actives have a fitted effect of over 55% in size
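ATXN2-luciferase reporter cells (luciferase flanked by upstream and downstream ATXN2 gene portions) were treated 24 h at 37 °C with compounds at up to 57 uM. SteadyGlo luminescence gave expression; GF-AFC fluorescence gave viability.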
TDP1 cell CPT: DT40-hTDP1 cell growth loss with CPT. 420,000 compounds, 12% hits. AID 686979. Potency, µM (highest dose often 46.2 µM), inactives show top-dose activity change, negative = growth inhibition, usual class: inhibitors. chicken DT40 Tdp1-/-;hTDP1 cells + 20 nM CPT, ATP luminescence, 48 h; further: on the % scale 0 is the no-effect control and ±100 the full control effect; nearly all actives have a fitted effect of over 55% in size
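Chicken DT40 Tdp1-/- cells stably complemented with human TDP1 were seeded at 400 cells/well in medium containing 20 nM camptothecin, exposed to pin-transferred compounds, and grown at 37 °C for at least 48 hr. Viability was read as ATP luminescence.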
The depositor's hits bear a star; i = inactive; ? = inconclusive; . = no result given; [ ] = remark or other dose. This is a sample that favours compounds with a hit; in the whole collection about 17% have one here. The call rests on the fitted dose curve; in most records, active means well fitted curve in the direction sought with a large enough effect; inconclusive means small, poorly fitted or top-dose-only effect, or another doubt; inactive means no such curve, though single readings can be large; an effect the other way counts as inactive or inconclusive. Potency means the concentration at half of the fitted maximal effect.

SMILES	S2 tox	TDP1 cell noCPT	TGFb inhibitor	HepG2 viability	ATXN2 expr inh	TDP1 cell CPT
Cc1ccc2ncccc2c1	i	-10%	-1%	8%	-5%	-5%
Clc1ccc(CON/C=N/c2ncnc3sccc23)cc1	i	12µM*	14%	-9%	-17%	12µM*
Cc1ccc(-c2nn(-c3cccc(F)c3)cc2CN2CCN(c3ccccn3)CC2)o1	i	23µM*	?	-4%	.	?
O=C(Nc1ccc(N2CCN(C(=O)c3ccc(Cl)cc3)CC2)cc1)c1ccc2c(c1)OCCO2	?	23µM*	?	-6%	?	13µM*
O=S(=O)(Nc1ncccn1)c1ccccc1	i	16µM*	1%	1%	19%	?
COc1cc(CNCCO)cc(Br)c1OCc1cccs1	i	29µM*	-14%	-38%	-11%	-17%
O=C(Nc1ccc(Oc2ccccc2)cc1)C1CCCO1 (centres undefined)	i	-24%	-2%	-4%	42%	-6%
CN(Cc1ccccc1)C(=O)NC1CCCCC1	?	7%	?	12%	4%	-5%
O=C(CSc1ncnc2sc3c(c12)CCCCC3)NCc1ccco1	i	9.2µM*	?	-2%	3%	9.2µM*
COc1ccc(CCNC(=O)c2cnn(-c3nccc(-c4ccco4)n3)c2C)cc1	i	-21%	.	.	.	18%[9.04 µM]
CCOC(=O)c1ccc(NC(=O)C2=C(C)C(=O)OC23CCN(C(C)C)CC3)cc1	i	2%	-6%	-2%	-2%	?
COc1ccc(-c2c(C)nn3c(N4CCC(C(=O)NCCN(C)C)CC4)cc(C)nc23)cc1OC	?	-1%	34%	-4%	3%	?
CN(C)S(=O)(=O)c1cccc(NC(=O)c2cccc(NS(=O)(=O)c3ccccc3)c2)c1	i	?	?	-22%	-21%	21µM*
COc1ccc(C[C@H]2CN3C(=NC[C@H]3Cc3ccccc3)N2CCNC(=O)c2ccc(C)c(Br)c2)cc1	28µM*	15µM*	?	-116%	?	21µM*
O=C(CCN1C(=O)/C(=C\c2ccc(F)cc2)SC1=S)Nc1ccc(O)cc1	i	23µM*	14%	-59%	6%	-13%
Cc1cc(C)c(NC(=O)Cc2ccc(-n3c(C)nc4cccnc43)cc2)c(C)c1	.	21µM*	13µM*	-25%	.	18µM*
COc1ccc(NC(=O)CC(c2ccc(F)cc2)c2ccc(OC)cc2)cc1 (centres undefined)	i	15µM*	-10%	-3%	-13%	?
CCCN=C(C)c1c(-c2ccccc2)[nH]n(-c2nc3ccccc3s2)c1=O	i	26µM*	-4%	-3%	6%	?
Cc1cc(Br)ccc1NC(=O)c1sc2ncnc(N3CCN(c4ccccn4)CC3)c2c1C	i	2.6µM*	6%	2%	-28%	10µM*
O=C(CSc1nnc2c(n1)[nH]c1ccccc12)Nc1cccc(S(=O)(=O)N2CCOCC2)c1	i	?	-10%	-11%	-10%	15µM*
COc1ccc(S(=O)(=O)N2C[C@H]3CON(C)[C@H]3C[C@H]2c2ccc(-c3cccc(F)c3)cc2)cc1	?	?	?	-25%	-17%	-14%
Fc1ccccc1Cc1noc(CN2CCC(OCc3cccnc3)CC2)n1	i	23µM*	-12%	-4%	-4%	?
Cc1ccc(OCCN2C(=O)c3ccccc3C2=O)cc1	i	4%	-22%	7%	34%	10%
Cc1ccc(N2CC(NC(=O)c3ccc(S(=O)(=O)N4CCOCC4)cc3)CC2=O)cc1C (centres undefined)	.	?	-2%	-26%	.	?
CCOc1ccc(S(=O)(=O)n2nc(C)cc2C)c2ccccc12	i	?	1%	-9%	9%	23µM*
SMILES	S2 tox	TDP1 cell noCPT	TGFb inhibitor	HepG2 viability	ATXN2 expr inh	TDP1 cell CPT
CCOC(=O)CNC(=O)C1(NC(=O)CNC(=O)OCc2ccccc2)CCCC1	i	0%	11%	9%	8%	1%
Cc1cc(C)cc(OCCCn2ccnc2)c1	i	-9%	-25%	-7%	3%	-11%
O=C(Nc1cc(-c2nc3ncccc3o2)ccc1Cl)c1cccs1	i	21µM*	-7%	-26%	5%	?
O=C(Nc1c(C(=O)c2ccccc2)oc2ccccc12)c1cc(=O)c2ccccc2o1	i	1%	-2%	-5%	12%	15%
COc1cc(C(=O)NS(=O)(=O)c2ccccc2C)ccc1Cc1cn(C)c2ccc(NC(=O)OC3CCCC3)cc12	i	-18%	.	.	39µM*	-9%
CCn1cc(C(=O)O)c(=O)c2cc(F)c(N3CCN(S(=O)(=O)c4ccc(NC(=O)OC)cc4)CC3)cc21	i	18µM*	-4%	-8%	49%	18µM*
O=C(NC1=NCCS1)c1ccc(Cl)c(S(=O)(=O)N2CCc3ccccc32)c1	?	?	?	0%	.	?
Cc1oc2c(CN(C)C)c(O)ccc2c(=O)c1-c1cscn1	i	-4%	34%	3%	-2%	-10%
O=C(CCS(=O)(=O)Cc1ccccc1)Nc1nc2c(s1)CCCC2	i	26µM*	?	13%	17%	?
O=C(Nc1cccc(F)c1)N1CCCC2(CCN(C(=O)c3ccco3)CC2)C1	.	-20%	.	.	.	-121%
Cc1ccc(C(=O)N(Cc2ccccc2)C(C)(C)C)cc1C	i	15µM*	?	3%	-15%	16µM*
CCN(CC)c1ccc(N=Nc2nn(C)c(C)c2[N+](=O)[O-])cc1	13µM*	?	3%	-6%	0%	-23%
CCOC(=O)C1CCCN(C(=O)c2ccc(C)c(NC(=O)c3nsc4ccccc34)c2)C1 (centres undefined)	i	18µM*	2%	-25%	-7%	?
